Among all 5,500 compounds or so, about 2,000 (36%) were called active. Not shown: some 18% with an inconclusive outcome. No stated cut-off is given here; in the data, active means normalized growth mostly below about 0.91 (no sharp cut-off); inconclusive means no clear call, values can overlap the other calls; inactive means mostly above about 0.92. Some of the results follow.
Test: chemical genetic growth profiling, strain panel (AID 1159580);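 further: tested at 20 µM; growth read once vehicle control cultures reached saturation at 30 °C; 1 = growth at the plate median or of vehicle wells; lower values mean less growth of the strain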
Conditions: S. cerevisiae deletion strains, growth OD

Measured: normalized growth

Cc1noc(C)c1S(=O)(=O)Nc1csc(C(F)(F)F)c1-c1ccccc1
inactive: locus YAR019C, strain CDC15, active compounds read low 0.976 | locus YBL105C, strain PKC1, active compounds read low 0.982 | locus YBR135W, strain CKS1, active compounds read low 0.983 | locus YBR136W, strain MEC1, active compounds read low 0.978 | locus YBR160W, strain CDC28, active compounds read low 0.982 | locus YDL017W, strain CDC7, active compounds read low 0.979 | locus YDL028C, strain MPS1, active compounds read low 0.973 | locus YDL101C, strain DUN1, active compounds read low 0.97 | locus YDL108W, strain KIN28, active compounds read low 0.985 | locus YDL132W, strain cdc53, active compounds read low 0.977 | locus YDL214C, strain PRR2, active compounds read low 0.997 | locus YDR052C, strain DBF4, active compounds read low 0.979 | locus YDR054C, strain cdc34, active compounds read low 0.973 | locus YDR226W, strain ADK1, active compounds read low 0.979 | locus YDR477W, strain SNF1, active compounds read low 1.04 | locus YER123W, strain YCK3, active compounds read low 1.05 | locus YER133W, strain GLC7, active compounds read low 1.02 | locus YFL009W, strain cdc4, active compounds read low 0.969 | locus YFL029C, strain CAK1, active compounds read low 0.979 | locus YFR003C, strain YPI1, active compounds read low 0.983 | locus YFR019W, strain FAB1, active compounds read low 1.01 | locus YFR028C, strain CDC14, active compounds read low 0.97 | locus YGR040W, strain KSS1, active compounds read low 1.04 | locus YGR052W, strain FMP48, active compounds read low 1.12 | locus YGR092W, strain DBF2, active compounds read low 1.02 | locus YHR030C, strain SLT2, active compounds read low 1.09 | locus YHR079C, strain IRE1, active compounds read low 1.06 | locus YHR082C, strain KSP1, active compounds read low 1.08 | locus YHR205W, strain SCH9, active compounds read low 1 | locus YIL147C, strain SLN1, active compounds read low 0.975 | locus YJL095W, strain BCK1, active compounds read low 1.07 | locus YJL128C, strain PBS2, active compounds read low 0.957 | locus YJL157C, strain FAR1, active compounds read low 1.01 | locus YJR016C, strain ILV3, active compounds read low 0.982 | locus YJR066W, strain TOR1 (second series), active compounds read low 1.04 | locus YJR066W, strain TOR1, active compounds read low 1.07 | locus YKL048C, strain ELM1, active compounds read low 0.973 | locus YKL067W, strain YNK1, active compounds read low 1 | locus YKL101W, strain HSL1, active compounds read low 0.978 | locus YKL193C, strain SDS22, active compounds read low 0.976 | locus YKL203C, strain TOR2, active compounds read low 1.08 | locus YLR113W, strain HOG1, active compounds read low 1.04 | locus YLR133W, strain CKI1, active compounds read low 1.01 | locus YLR403W, strain SFP1, active compounds read low 1.05 | locus YML070W, strain DAK1, active compounds read low 1.04 | locus YMR001C, strain CDC5, active compounds read low 0.971 | locus YMR205C, strain PFK2 (second series), active compounds read low 0.995 | locus YMR277W, strain FCP1, active compounds read low 0.98 | locus YNL006W, strain LST8, active compounds read low 0.98 | locus YNL020C, strain ARK1, active compounds read low 0.993 | locus YNL161W, strain CBK1, active compounds read low 0.972 | locus YNL183C, strain NPR1, active compounds read low 1.06 | locus YNL207W, strain RIO2, active compounds read low 0.978 | locus YNL222W, strain SSU72, active compounds read low 0.98 | locus YNL307C, strain MCK1 (second series), active compounds read low 1 | locus YOL078W, strain AVO1, active compounds read low 0.978 | locus YOL136C, strain PFK27, active compounds read low 1.02 | locus YOR061W, strain CKA2, active compounds read low 0.985 | locus YOR119C, strain RIO1, active compounds read low 1.02 | locus YOR231W, strain MKK1, active compounds read low 1.05 | locus YOR329C, strain SCD5, active compounds read low 0.975 | locus YPL031C, strain PHO85, active compounds read low 1.03 | locus YPL153C, strain RAD53, active compounds read low 1.04 | locus YPL204W, strain HRR25, active compounds read low 1.04 | locus YPL209C, strain IPL1, active compounds read low 0.975 | locus YPL256C, strain CLN2, active compounds read low 1.01 | locus YPR025C, strain CCL1, active compounds read low 0.98 | locus YPR106W, strain ISR1, active compounds read low 0.981 | locus YPR111W, strain DBF20, active compounds read low 0.97 | strain NNK1, active compounds read low 0.964 | strain TSCII, active compounds read low 0.983
